# Inconclusive results are not listed. A call without a number means that no potency is given here. Calls of active or inactive are those of the source. Calls come from the whole dose curve; as a rule, active = well fitted cell-killing curve with a large enough effect; inconclusive = small, poorly fitted or top-dose-only effect, or effect the other way; inactive = no such curve, though single readings can be large or run the other way.
# Test: Viability qHTS for spleen associated tyrosine kinase inhibitor (SYKi) naive MV4-11 cells (AID 1963823); note: nearly all actives have a fitted effect of over 40% in size
# Conditions: MV4-11 AML viability, CellTiter-Glo luminescence, 72 h; series mostly up to 45 µM
# Summary of the method: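 Compounds were dispensed acoustically onto plates, MV4-11 cells (SYKi-naive) added at 500 per well, and plates incubated 72 hr at 37 C. CellTiter-Glo was added and luminescence measured after 10 min.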
# Potency is the fitted concentration of half-maximal effect.
row,Compound,Potency
1,CC(C)C(C#N)O[C@@H]1O[C@H](CO[C@@H]2O[C@@H](C)[C@H](O)[C@@H](O)[C@H]2O)[C@@H](O)[C@H](O)[C@H]1O (stereo not given in full),inactive
2,C[C@H]1CC[C@H]2[C@@H](C=C[C@@](C)(O)[C@]2(C)C(=O)CCO)C1,inactive
3,CCC[C@@H](NC(=O)N1C(=O)C(CC)(CC)[C@@H]1Oc1ccc(C(=O)N2CCN(C)CC2)cc1)c1ccc2c(c1)OCO2,18.4 µM (active)
4,CC1=CCC2C(C)(CO)CCCC2(CO)C1CO (stereo not given),inactive
5,CC1(C)CCCC2(C)C(CO)C3CCC2C31 (stereo not given),inactive
6,COc1c2c(c(C)c3c1C(=O)OC3)OC1(C)CC(O)C34OC(OC)(CCC3(C)C1C2)OC4(C)CO (stereo not given),inactive
7,COc1cc(/C=C/C(=O)O[C@@H]2C[C@@](O)(C(=O)O)C[C@@H](O)[C@@H]2O)ccc1O,inactive
8,CC(C)C1=CC2C(CC[C@]2(C)O)[C@](C)(O)CC1 (stereo not given in full),inactive
9,CC/C=C\CC1C(CC(=O)O)CCC1OC1OC(CO)C(O)C(O)C1O (stereo not given),inactive
10,COc1cc2c(cc1OC)CN(C(=O)/C=C/c1c(-c3ccccc3)n(C)c3ncccc13)CC2,2.59 µM (active)
11,Cc1ccc(NS(=O)(=O)c2ccc3c(c2)CCC(=O)N3)cc1C,11.6 µM (active)
12,CC(C)=CCC(O)[C@](C)(O)C1[C@H](O)C[C@@]2(C)C3CC=C4C(C[C@H](O)[C@@H](O[C@@H]5O[C@H](CO)[C@@H](O)[C@H](O)[C@H]5O)C4(C)C)[C@]3(C)C(=O)C[C@]12C (stereo not given in full),inactive

# Test: Viability qHTS for spleen associated tyrosine kinase inhibitor (SYKi) drug resistant MV4-11 cells (AID 1963824); note: nearly all actives have a fitted effect of over 35% in size
# Conditions: SYKi-resistant MV4-11 viability, CellTiter-Glo, 72 h; series mostly up to 45 µM
# Summary of the method: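 SYK-inhibitor-resistant MV4-11 AML cells were seeded at 500 per well onto compound and cultured 72 hours (37 °C, 5% CO2). CellTiter-Glo was then added, and after 10 min at room temperature, luminescence gave viability.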
row,Compound,Potency
1,C[C@@H]1C(=O)O[C@H](C)[C@H]1CC(=O)[C@](C)(O)[C@H]1CC[C@@]2(O)C3=CC(=O)[C@@H]4C[C@@H](O)[C@@H](O)C[C@]4(C)C3CC[C@]12C (stereo not given in full),inactive
2,Oc1cccc(Nc2ncnc3sc4c(c23)CCCC4)c1,5.8 µM (active)
3,CC(C)C(C(=O)N1CCCC1C(=O)O)N(C)C(=O)C(O)Cc1ccccc1 (stereo not given),inactive
4,COc1ccc(CCc2nc3cc(-c4c(C)noc4C)ccc3n2CC(C)N2CCOCC2)cc1Cl (stereo not given),5.17 µM (active)
5,CC(C)CNC(=O)/C=C/CCCCc1ccc2c(c1)OCO2,inactive
6,CSCC1OC(n2cnc3c(=O)[nH]cnc32)C(O)C1O (stereo not given),inactive
7,COc1ccc(C[C@H](C)NC[C@@H](O)c2ccc(O)c(NC=O)c2)cc1,inactive
8,CCC(C)/C=C(C)/C=C/C1=CC2=C(Cl)C(=O)C(C)(OC(C)=O)C(=O)C2=CN1C(CCCN=C(N)N)C(=O)O (stereo not given),inactive
9,CC1CCC2(C(=O)O)CCC3(C)C(=CCC4C5(C)CCC(O)C(C)(CO)C5CCC43C)C2C1(C)O (stereo not given),inactive
10,C[C@H]1CC(=O)Nc2cccc(-c3cnn(C(C)(C)C)c3)c2N1,inactive
11,COc1cc(O)c2c(c1)C1OC1C[C@H](O)[C@H](O)C(=O)/C=C\C[C@H](C)OC2=O (stereo not given in full),4.61 µM (active)
12,COc1cc(/C=C/C=O)cc(OC)c1O[C@@H]1O[C@H](CO)[C@@H](O)[C@H](O)[C@H]1O,inactive
13,COC(=O)C1=C(C)NC(COC(N)=O)=C(C(=O)OC(C)C)C1c1cccc(Cl)c1Cl (stereo not given),14.6 µM (active)
14,C[C@H]1/C=C/C=C/C=C/C=C/C=C/[C@@H](O)[C@H](C(=O)O)[C@H](O)C[C@H](O)CCC[C@H](O)C[C@H](O)C[C@H](O)[C@@H](C)C(=O)O[C@@H]1C,inactive
15,CC1CCC23COC(=O)C2=CC(O)CC3C1(C)CCC1=CC(O)OC1=O (stereo not given),inactive
16,CN(C)CCCn1cc(C2=C(c3c[nH]c4ccccc34)C(=O)NC2=O)c2ccccc21,0.116 µM (active)
17,COC(=O)c1ccccc1O[C@@H]1O[C@H](CO)[C@@H](O)[C@H](O)[C@H]1O[C@@H]1O[C@@H](C)[C@H](O)[C@@H](O)[C@H]1O,inactive
18,COc1ccccc1-n1c(SCC(=O)Nc2nc3ccc(C)cc3s2)nc2c(c1=O)SCC2,inactive
19,CC(NCCC(c1ccccc1)c1ccccc1)c1ccccc1 (stereo not given),10.6 µM (active)
20,COC(=O)C1=CO[C@@H](O[C@@H]2O[C@H](CO)[C@@H](O)[C@H](O)[C@H]2O)[C@@H]2[C@@H](C(=O)OC)[C@@H](O)C(O)[C@H]12 (stereo not given in full),inactive
21,COc1c2c(c(C)c3c1C(=O)OC3)O[C@@]1(C)CC(O)C(C(C)(C)O)[C@](C)(CCC(=O)O)[C@H]1C2 (stereo not given in full),7.09 µM (active)
22,COC(=O)c1sccc1S(=O)(=O)Nc1ccc(Nc2ccccc2)cc1OC,3.26 µM (active)
23,CC(O)C(O)/C=C/C=C/C(=O)O[C@@H]1C=C2COC(=O)[C@]2(O)[C@@]2(C)CCCC(C)(C)C12 (stereo not given in full),inactive
